Measured values published in PubChem BioAssay (EPA / NIEHS).
Results filed as inconclusive are left out. Activity calls are given as the source filed them. Rule for the calls, unless noted: active = hit-call score of the fitted dose curve at least 0.9, where 1 is the maximum; inactive = score below 0.9.

Assays:
[1] = ATG_TCF_b_cat_CIS: Attagene CIS-FACTORIAL HepG2 Assay for human T-Cell-Factor with beta-catenin (TCF/b-cat) (AID 2282965); settings: HepG2 TCF/beta-catenin cis-reporter transcription, actives raise or lower the signal
Procedure, shortened: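 Cells of the HepG2 line carry transiently transfected reporter units whose promoters respond to endogenous factors. Twenty-four hours post-dosing, reporter mRNA induction is measured by fluorescent RT-PCR and capillary electrophoresis, with DMSO as baseline.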

[2] = ATG_TAL_CIS: Attagene CIS-FACTORIAL HepG2 Assay for human TAL Basal Promoter (AID 2282966); settings: HepG2 Attagene cis-factorial TAL promoter reporter; actives raise or lower the signal;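 note: background control endpoint measuring basal TAL promoter reporter mRNA not a specific factor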
Procedure, shortened: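 After 24 hours of chemical exposure, transfected HepG2 cells yielded RNA that was converted to 6-FAM-labelled, HpaI-digested reporter fragments for capillary electrophoresis. Values derive from bidirectional fitting against DMSO controls.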

[3] = ATG_TGFb_CIS: Attagene CIS-FACTORIAL HepG2 Assay for human Transforming Growth Factor (TGF) (AID 2282967); settings: HepG2 Attagene CIS TGFb reporter, mRNA transcription; actives raise or lower the signal
Procedure, shortened: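 Multiplexed cis-reporter HepG2 system, 24 h treatment; mRNA induction read by fluorescence after RT-PCR and CE; DMSO negative control, bidirectional curve fitting.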

[4] = molecular target: X-box-binding protein 1 (Homo sapiens) (UniProt P17861); experiment: ATG_Xbp1_CIS: Attagene CIS-FACTORIAL HepG2 Assay for human X-box Binding Protein 1 (XBP1) (AID 2282972); settings: HepG2 XBP1 cis-element reporter, Attagene multiplex; actives raise or lower the signal
Procedure, shortened: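 Reporter transcripts were quantified by RT-PCR with fluorescent primer extension and capillary electrophoresis after 24 h chemical exposure. Cells: transiently transfected HepG2 carrying cis-regulated reporter constructs; data fitted bidirectionally relative to DMSO.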

[5] = ATG_M_19_TRANS: Attagene TRANS-FACTORIAL HepG2 Assay for M19 Transcription Factor (Internal Marker) (AID 2282974; active = hit-call score of the fitted dose curve at least 0.9, where 1 is the maximum); settings: HepG2 Attagene TRANS-FACTORIAL M19 internal marker reporter
Procedure, shortened: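 HepG2 transiently transfected with GAL4-UAS multiplex reporter constructs, exposed 24 h; reporter RNA quantified by RT-PCR, 6-FAM labeling, HpaI digestion and capillary electrophoresis; internal background marker fitted upward versus DMSO.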

[6] = ATG_GAL4_TRANS: Attagene TRANS-FACTORIAL HepG2 Assay for GAL4 (Internal Marker) (AID 2282976; active = hit-call score of the fitted dose curve at least 0.9, where 1 is the maximum); settings: HepG2 Attagene TRANS GAL4 internal marker reporter
Procedure, shortened: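 First, HepG2 cells were transfected with reporter units under GAL4-UAS control. Next, they were treated with chemical for 24 h. Finally, RNA was reverse-transcribed, PCR-amplified, FAM-labelled and resolved by capillary electrophoresis, with induction scored against DMSO.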

[7] = molecular target: Estrogen receptor (Homo sapiens) (UniProt P03372); experiment: ATG_ERa_TRANS: Attagene TRANS-FACTORIAL HepG2 Assay for human Estrogen Receptor alpha (ERa) (AID 2282970; active = hit-call score of the fitted dose curve at least 0.9, where 1 is the maximum); settings: HepG2 Attagene TRANS ERa GAL4 reporter, mRNA
Procedure, shortened: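 Liver-derived HepG2 cells expressing chimeric nuclear receptor-Gal4 proteins from transient transfection were exposed for 24 hours. Gain of reporter mRNA signal versus DMSO, read by capillary electrophoresis of FAM-labelled PCR products, was recorded.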

[8] = molecular target: Steroid hormone receptor ERR1 (Homo sapiens) (UniProt P11474); experiment: ATG_ERRa_TRANS: Attagene TRANS-FACTORIAL HepG2 Assay for human Estrogen-Related Receptor alpha (ERRa) (AID 2282971; active = hit-call score of the fitted dose curve at least 0.9, where 1 is the maximum); settings: HepG2 Attagene TRANS reporter, ERRa transactivation
Procedure, shortened: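 Reporter transcript induction was quantified by RT-PCR and capillary electrophoresis of FAM-labelled, HpaI-cut products after 24 h treatment of HepG2 cells carrying transiently transfected GAL4-UAS reporter units and an exogenous ERRa-Gal4 fusion; activity scored as increase over DMSO.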

Estrogen receptor (Homo sapiens), sequence (P03372 whole entry, looked up, the tested form may be a part): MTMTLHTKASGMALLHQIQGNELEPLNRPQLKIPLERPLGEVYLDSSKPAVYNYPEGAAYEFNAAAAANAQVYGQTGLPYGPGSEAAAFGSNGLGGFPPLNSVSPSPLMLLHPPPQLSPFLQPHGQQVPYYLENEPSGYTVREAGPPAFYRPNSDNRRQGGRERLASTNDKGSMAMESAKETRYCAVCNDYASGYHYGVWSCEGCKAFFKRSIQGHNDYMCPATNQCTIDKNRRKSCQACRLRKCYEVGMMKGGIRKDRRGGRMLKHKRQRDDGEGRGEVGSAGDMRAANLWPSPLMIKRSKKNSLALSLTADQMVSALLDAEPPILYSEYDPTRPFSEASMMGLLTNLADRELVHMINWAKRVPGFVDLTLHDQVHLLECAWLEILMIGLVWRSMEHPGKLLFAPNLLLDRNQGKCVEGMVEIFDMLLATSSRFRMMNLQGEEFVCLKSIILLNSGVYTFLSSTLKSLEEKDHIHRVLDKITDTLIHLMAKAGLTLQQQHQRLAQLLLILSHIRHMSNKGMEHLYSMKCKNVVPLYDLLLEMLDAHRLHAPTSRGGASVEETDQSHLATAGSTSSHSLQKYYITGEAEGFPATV
X-box-binding protein 1 (Homo sapiens), sequence (P17861 whole entry, looked up): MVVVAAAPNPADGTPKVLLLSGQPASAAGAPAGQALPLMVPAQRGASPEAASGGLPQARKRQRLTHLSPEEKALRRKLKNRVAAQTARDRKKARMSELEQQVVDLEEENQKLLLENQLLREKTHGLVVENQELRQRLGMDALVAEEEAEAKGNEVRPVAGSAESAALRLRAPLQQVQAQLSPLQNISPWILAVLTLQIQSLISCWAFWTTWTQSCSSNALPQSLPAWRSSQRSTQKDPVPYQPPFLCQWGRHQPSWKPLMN
Steroid hormone receptor ERR1 (Homo sapiens), sequence (P11474 whole entry, looked up, the tested form may be a part): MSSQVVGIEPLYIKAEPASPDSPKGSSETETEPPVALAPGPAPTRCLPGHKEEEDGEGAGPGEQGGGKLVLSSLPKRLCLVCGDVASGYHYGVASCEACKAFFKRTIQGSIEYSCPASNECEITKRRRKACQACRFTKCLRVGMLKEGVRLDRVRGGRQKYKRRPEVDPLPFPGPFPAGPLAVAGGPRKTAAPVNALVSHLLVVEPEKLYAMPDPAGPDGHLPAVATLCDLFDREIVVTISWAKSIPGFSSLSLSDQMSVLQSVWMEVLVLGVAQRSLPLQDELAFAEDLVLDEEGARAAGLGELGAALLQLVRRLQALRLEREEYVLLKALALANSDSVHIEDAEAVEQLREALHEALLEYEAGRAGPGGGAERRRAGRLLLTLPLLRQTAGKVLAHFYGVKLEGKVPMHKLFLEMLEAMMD

Structure (SMILES) | outcome [1] | outcome [2] | outcome [3] | outcome [4] | outcome [5] | outcome [6] | AC50 [1] | outcome [7] | outcome [8] | AC50 [7]
OC[C@@H](O)[C@@H](O)[C@H](O)[C@H](O)CO | inactive | inactive | inactive | inactive | inactive | inactive | – | – | – | –
O=C(O)Cc1ccccc1Nc1c(Cl)cccc1Cl | – | inactive | inactive | inactive | inactive | inactive | 40.6 µM (active) | inactive | – | –
CCOC(=O)CCC(=O)OCC | inactive | inactive | inactive | inactive | – | – | – | – | inactive | –
COC(=O)c1ccc(O)cc1 | inactive | inactive | inactive | inactive | – | – | – | – | – | 63.8 µM (active)
Cc1cccc(C)c1O | inactive | inactive | inactive | inactive | inactive | inactive | – | – | – | 31.9 µM (active)
CC(=O)OC/C=C(\C)CCC=C(C)C | inactive | inactive | inactive | inactive | inactive | – | – | inactive | – | –
Clc1cc(Cl)c(Cl)cc1Cl | inactive | inactive | inactive | inactive | – | – | – | – | – | –
CC(=O)C(C)=CC1C(C)=CCCC1(C)C (stereo not given) | inactive | inactive | inactive | inactive | – | inactive | – | – | – | 29.8 µM (active)
C=CCOC(=O)c1ccccc1C(=O)OCC=C | inactive | inactive | inactive | inactive | inactive | inactive | – | – | – | 76.7 µM (active)
O=C(O)CCCCC(=O)O | inactive | inactive | inactive | inactive | inactive | – | – | – | – | –
CCCCCCCCCCC | inactive | inactive | inactive | inactive | inactive | inactive | – | – | inactive | –
CC1=C(/C=C/C(C)=C/C=C/C(C)=C/CO)C(C)(C)CCC1 | – | inactive | inactive | inactive | – | inactive | 25.9 µM (active) | – | – | 4.28 µM (active)
CCCCCCOCCO | inactive | inactive | inactive | inactive | inactive | inactive | – | inactive | – | –
C=CCc1ccc(O)c(OC)c1 | – | inactive | inactive | inactive | inactive | – | 176 µM (active) | – | – | 41.4 µM (active)
CN1CCCC1=O | inactive | inactive | inactive | inactive | – | – | – | inactive | – | –
Cc1nc(C)nc(N2C[C@@H](C)N(c3ccnc([C@@H](C)O)n3)[C@@H](C)C2)n1 | inactive | inactive | inactive | inactive | – | inactive | – | – | – | –
Nc1ccc(S(=O)(=O)c2ccc(N)cc2)cc1 | inactive | inactive | inactive | inactive | inactive | – | – | inactive | – | –
CC=Cc1ccc(O)c(OC)c1 | inactive | inactive | inactive | inactive | – | inactive | – | inactive | – | –
CC1(C)CC(N=C=O)CC(C)(CN=C=O)C1 (stereo not given) | inactive | inactive | inactive | inactive | – | – | – | – | – | –
CCCc1cc(=O)[nH]c(=S)[nH]1 | inactive | inactive | inactive | inactive | inactive | inactive | – | – | – | 8.12 µM (active)
CCCCCCCCCCCCCCCCCC(=O)O | inactive | inactive | inactive | inactive | inactive | inactive | – | – | – | 25.9 µM (active)
C1CCC(SSC2CCCCC2)CC1 | inactive | inactive | inactive | inactive | – | – | – | – | – | 27.4 µM (active)
CNCc1cc(F)ccc1Oc1ccc(Cl)c(Cl)c1 | inactive | inactive | inactive | inactive | inactive | – | – | inactive | – | –
Cc1oc(-c2ccccc2)nc1CCOc1cccc2c1ccn2CCC(=O)O | inactive | inactive | inactive | inactive | inactive | – | – | – | – | –
Cc1ccc2ncccc2c1 | inactive | inactive | inactive | inactive | inactive | – | – | – | – | –
